Measured values as given in PubChem BioAssay AID1942 (Johns Hopkins Ion Channel Center, 2009).
Screen size: about 2,400 compounds; about 580 (24%) were called active.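 The calls were made as follows: active = activity change at or above the mean plus 3 SD of buffer wells without dofetilide, per plate; inactive = the rest.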 Not all results are given here.

Target: Potassium voltage-gated channel subfamily KQT member 2 (Rattus norvegicus) (UniProt O88943)
Experiment: KCNQ2 potentiation in CHO cells – cell-based, FluxOR thallium flux, counter-screen for hERG block protector project, confirmation (AID 1942);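 also: normalized value minus buffer-control mean plus three SD of buffer wells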
Settings: FluxOR thallium flux fluorescence, at 10 µM, stronger effect = higher value

Potassium voltage-gated channel subfamily KQT member 2 (Rattus norvegicus), sequence (O88943 whole entry, looked up): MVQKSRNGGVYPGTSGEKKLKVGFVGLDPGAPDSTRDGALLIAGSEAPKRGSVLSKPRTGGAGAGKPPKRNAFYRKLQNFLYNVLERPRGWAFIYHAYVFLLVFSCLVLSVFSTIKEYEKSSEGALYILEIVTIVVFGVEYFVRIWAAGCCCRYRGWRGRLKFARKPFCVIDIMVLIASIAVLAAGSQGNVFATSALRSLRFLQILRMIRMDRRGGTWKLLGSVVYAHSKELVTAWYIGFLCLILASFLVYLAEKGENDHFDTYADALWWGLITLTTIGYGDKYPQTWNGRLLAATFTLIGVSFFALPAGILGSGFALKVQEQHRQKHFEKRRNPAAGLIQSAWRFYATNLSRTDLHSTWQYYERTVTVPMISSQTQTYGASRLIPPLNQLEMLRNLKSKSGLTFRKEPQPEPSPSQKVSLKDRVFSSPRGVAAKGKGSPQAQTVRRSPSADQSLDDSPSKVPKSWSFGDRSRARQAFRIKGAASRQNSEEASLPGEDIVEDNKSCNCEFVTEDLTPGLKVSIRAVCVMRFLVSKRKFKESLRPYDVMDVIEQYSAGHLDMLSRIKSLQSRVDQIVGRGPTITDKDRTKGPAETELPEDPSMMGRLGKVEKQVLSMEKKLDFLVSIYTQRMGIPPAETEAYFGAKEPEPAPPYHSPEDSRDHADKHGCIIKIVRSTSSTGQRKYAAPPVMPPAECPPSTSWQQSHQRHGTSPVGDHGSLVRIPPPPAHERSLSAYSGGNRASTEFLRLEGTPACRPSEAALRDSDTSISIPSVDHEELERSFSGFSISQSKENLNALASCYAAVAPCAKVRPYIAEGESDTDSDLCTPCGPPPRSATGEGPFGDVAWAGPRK

Row | Structure (SMILES) | activity change, less the hit threshold
1 | O=C1CSC(=S)N1/N=C/c1cc(Br)ccc1O | -6.3% (inactive)
2 | O=C(COc1ccc(Cl)cc1)N1CCN(Cc2ccc3c(c2)OCO3)CC1 | -4.9% (inactive)
3 | Cc1c(Cl)cccc1NC(=S)N=Nc1c(O)n(CN2CCOCC2)c2ccccc12 | 4.9% (active)
4 | Cc1ccc(CCNC(=O)c2cccc(NC3=NC4CS(=O)(=O)CC4S3)c2)cc1 (stereo unspecified) | -10.3% (inactive)
5 | COc1ccc(CCNC(=O)CC(NS(=O)(=O)c2ccc(NC(C)=O)cc2)C(C)C)cc1OC (stereo unspecified) | -17.8% (inactive)
6 | CC1=NN(C(=O)c2ccc(Cl)cc2)C(O)(c2ccccc2)C1 (stereo unspecified) | -5.5% (inactive)
7 | O=S(=O)(c1ccc(F)c(F)c1)N1CCN(c2ncccn2)CC1 | -26% (inactive)
8 | Cc1c(N2C(=O)/C(=C\c3ccccc3O)SC2=S)c(=O)n(-c2ccccc2)n1C | 68.6% (active)
9 | CCOc1cc(N2CCOCC2)c(OCC)cc1NC(=O)Cn1nc(C)c([N+](=O)[O-])c1C | -16.6% (inactive)
10 | O=C(COc1ccc2c3c(c(=O)oc2c1)CCC3)NCC1CCC(C(=O)O)CC1 (stereo unspecified) | -17.1% (inactive)
11 | CC(=O)Cn1c(=O)c2c(nc3n2CCCN3Cc2ccccc2)n(C)c1=O | -11.9% (inactive)
12 | CC(C)(C)NC(=O)C(=O)NNC(=O)COc1ccccc1 | -16.3% (inactive)
13 | Cc1cc(C=O)c2c(c1)C=CC1(Oc3ccccc3C(=O)N1C)O2 (stereo unspecified) | -0.3% (inactive)
14 | C/C(=N/NC(=S)Nc1cccc(C)c1)c1cccc([N+](=O)[O-])c1 | -13.2% (inactive)
15 | CC(C)C(=O)Nc1ccc2c(c1)Cc1cc(NC(=O)C(C)C)ccc1-2 | -17.9% (inactive)
16 | CCN(CC)CCCNC(=O)c1cn(-c2cccc(OC)c2)c(=O)c2ccccc12 | -18.5% (inactive)
17 | CCC(=O)Nc1ccc(C(=O)NNC(=O)c2cc([N+](=O)[O-])cc([N+](=O)[O-])c2)cc1 | -17.8% (inactive)
18 | Cc1[nH]n2c(=O)cc(C(C)C)nc2c1-c1ccccc1 | -3.3% (inactive)
19 | CN(C)C(=O)c1ccc(NC(=O)c2cncc(Br)c2)cc1 | -12% (inactive)
20 | CCc1ccc(S(=O)(=O)NC(=S)NC2CCCCC2)cc1 | 52.3% (active)
21 | CC(C)CC1C(C#N)=C(N)Oc2n[nH]c(-c3cccs3)c21 (stereo unspecified) | -12.4% (inactive)

Row | Structure (SMILES) | activity change, less the hit threshold
22 | Cc1ccc(/C=N/Nc2nc(C(C)(C)C)cs2)o1 | -0.3% (inactive)
23 | Cc1cc(NC(=O)CSc2nc(C3CC3)nc3sc(C)c(C)c23)no1 | 19.9% (active)
24 | Cc1ccc(N/C=C/C(=O)c2cccs2)cc1 | -18% (inactive)
25 | CC1=Nc2ccc(C)cc2/C1=C/c1c(N)n2c(S(=O)(=O)C(C)C)nsc2nc1=O | -27% (inactive)
26 | CCc1ccc(C(=O)CSc2nc3ccccc3c(=O)[nH]2)cc1 | -15.1% (inactive)
27 | CCN1CCN(CCNC(=O)CCCn2nc(C)c3c(C)n(-c4ccc(C)cc4)nc3c2=O)CC1 | -21% (inactive)
28 | Cc1ccc(C(=O)COC(=O)C2CCC2)cc1 | 2.2% (active)
29 | CCOC(=O)CN1C(=O)SC(Nc2ccc(C)cc2)C1=O (stereo unspecified) | -7% (inactive)
30 | CC(NC(=O)C1CCN(S(=O)(=O)c2cccc3cccnc23)CC1)c1ccccc1 (stereo unspecified) | 0.9% (active)
31 | O=c1c([N+](=O)[O-])c(N2CCCCC2)c2ccccc2n1-c1ccccc1 | -20.7% (inactive)
32 | CCOC(=O)c1c(C)[nH]c(=S)c(C#N)c1-c1ccc(Cl)cc1 | 5.2% (active)
33 | O=C(N1CCOCC1)N1CCC(c2nc(-c3ccc(S(=O)(=O)N4CCOCC4)cc3)no2)CC1 | -23.6% (inactive)
34 | COc1ccc(-n2c(=S)[nH]c3ccccc3c2=S)cc1 | -7.3% (inactive)
35 | O=C(/C=C/c1ccccc1Cl)c1ccccc(=O)c1O | 30.9% (active)
36 | COc1cccc(C2C3=C(N=c4s/c(=C\c5ccc(OCC(=O)O)cc5)c(=O)n42)c2ccccc2CC3)c1 (stereo unspecified) | -38.5% (inactive)
37 | Cc1ccc(C(=O)NC2CCC(C)CC2)o1 (stereo unspecified) | -20.7% (inactive)
38 | O=C(O)CNC(=O)c1ccc(NC(=O)/C(=C/c2ccccc2)NC(=O)c2ccco2)cc1 | -25.9% (inactive)
39 | Cc1ccccc1NC(=O)CC1S/C(=N/c2nccs2)N(C)C1=O (stereo unspecified) | -17.1% (inactive)
40 | Cc1ccc([N+](=O)[O-])c2c1C(N1CC(C)OC(C)C1)C(C)(C)O2 (stereo unspecified) | -14.4% (inactive)
41 | CCOC(=O)Cc1csc(NC(=S)NC(=O)C(C)(C)C)n1 | -1.3% (inactive)
42 | OC(COC(c1ccccc1)c1ccccc1)CN1CCCCC1 (stereo unspecified) | -23.9% (inactive)

Row | Structure (SMILES) | activity change, less the hit threshold
43 | Cn1nnnc1Sc1ncnc2scc(-c3ccc(F)cc3)c12 | -21.3% (inactive)
44 | COc1cc(NC(=O)c2ccc3c(c2)OCO3)ccc1NC(=O)c1cccs1 | -18.6% (inactive)
45 | COC(=O)CCn1[nH]c(=O)c2ccccc2c1=O | -15.8% (inactive)
46 | O=C(CC(=O)c1ccccc1O)c1cccc(F)c1 | -11.1% (inactive)
47 | Cc1ccc(Nc2cc(C)nn2-c2nc(C)cc(=O)[nH]2)cc1 | 68.6% (active)
48 | CCCCn1nnc(NC(=O)c2ccc(-c3cccc([N+](=O)[O-])c3)o2)n1 | -21.1% (inactive)
49 | CCOc1ccc(C(C)NC(=S)NC2CCCCC2)cc1 (stereo unspecified) | 9.5% (active)
50 | CCOc1ccc(CCNC(=O)Nc2ccccc2C)cc1OCC | -14.3% (inactive)
51 | O=C(O)c1cc(N/N=C/c2ccc(-c3ccccc3)cc2)ccc1Cl | -22.4% (inactive)
52 | CCc1nccn1S(=O)(=O)c1ccc2ccc(C)cc2c1 | -8.3% (inactive)
53 | COc1ccc(CN2CCn3ncc(C(=O)Nc4ccccc4)c3C2=O)cc1 | -13.1% (inactive)
54 | CCOC(=O)c1nnsc1NC(C)=O | -19.7% (inactive)
55 | Cn1cc(/C=C2\SC(=O)NC2=S)c2ccccc21 | -17.7% (inactive)
56 | NS(=O)(=O)c1ccc(NC(=O)c2ccc(S(=O)(=O)N3CCc4ccccc43)cc2)cc1 | -7.3% (inactive)
57 | CCCCn1c(N)c(C(=S)NC(=O)CC(C)(C)C)c(=O)n(C)c1=O | 9.2% (active)
58 | CC(C)CCn1c(SCC(=O)NC2CC2)nc2cc(Cl)ccc2c1=O | -8.5% (inactive)
59 | O=c1c(-c2ccc(Cl)cc2)[n+]([O-])c2ccccc2n1O | 92.9% (active)
60 | O=C(c1ccco1)N(c1ccccn1)c1ccccn1 | -21.4% (inactive)
61 | CO/N=C(\CCC(=O)O)c1cccs1 | -9.3% (inactive)
